This passage reports growth results from PubChem BioAssay (NCI).

The panel holds about 83,000 compounds, 20% with a hit somewhere; the sample as a whole holds those more often.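 Testing used 96-well plates and a 48-hour single-concentration exposure. Example: -40 means 40% of the starting cells died.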 Activity calls are given as the source filed them. How the source made its calls: active means growth percent below 10; inactive means the rest.

In the assay the test system is DU-145 prostate. Briefly: NCI-60 one-dose screen, 48 h (100 = growth as untreated, 0 = no growth, -100 = all killed). The settings on record: 10 µM unless noted.
For the compound `CC(=O)c1cc(O)c2ccccc2c1O`, the growth is 126% (inactive).

Turning to `CC[C@]12C=CCN3CC[C@@]4(c5cc(NC(=O)CCC(=O)OCc6cn(Cc7ccc(F)cc7)nn6)c(OC)cc5N(C)[C@H]4[C@@](O)(C(=O)OC)[C@@H]1OC(C)=O)[C@@H]32`, the growth is 104% (inactive).

`Cc1nn(-c2ccccc2)c(Oc2ccccn2)c1-c1nc2ccccc2s1`: the growth is 98.6% (inactive).

`O=C(Cn1c2c(c3ccccc31)CCCC2)Nc1ccc(-c2nc3ccccc3s2)cc1`: the growth is 98.8% (inactive).

`N#Cc1c(N)nnn1Cc1cc(=O)oc2c1ccc1ccccc12`: the growth was 105% (inactive).

In the case of `O=C1N[C@@H]2NC(=[N+]3CCOCC3)N[C@@H]2N1`, the growth is 114% (inactive).

In the case of `CCN1C(=O)N(CC)C2C1NN=c1s/c(=C\c3ccc(Cl)cc3Cl)c(=O)n12` (configuration not stated), the growth is 6% (active).

Consider `CC1=C(Nc2ccc(N3CCN(C)CC3)cc2)C(=O)c2cncnc2C1=O`, for which the growth was 81% (inactive).

As for `O=c1oc2ccccc2cc1C1=NN=C(SCc2ccccc2)SC1`, the growth was 100% (inactive).

Consider `O=C(O)CNC1=C(Cl)C(=O)c2ccccc2C1=O`, for which the growth is 112% (inactive).

As for `N#CC1=C(c2ccc(Cl)cc2)Nc2c(c(-c3ccc(Cl)cc3)nn2-c2ccccc2)C12C(=O)Nc1ccc(Cl)cc12` (configuration not stated), the growth is 76.6% (inactive).

Consider `C=C(C)[C@@H]1CC[C@]2(C(=O)O)CC[C@]3(C)[C@H](CC[C@@H]4[C@@]5(C)C[C@@H](Cc6cn(CCO[C@@H]7O[C@H](COC(C)=O)[C@H](OC(C)=O)[C@H](OC(C)=O)[C@H]7OC(C)=O)nn6)[C@H](O)C(C)(C)[C@@H]5CC[C@]43C)[C@@H]12`, for which the growth is 81.8% (inactive).
